The values below come from PMC11062922 (Nature Chemical Biology, 2023).

Common to all, as to set-up: species or system human, MV4-11 + K-562 + COLO205 + SK-N-BE2 + OVCAR-8
Test [1] relates to CDK2. The note with it: read-out: apparent Kd; compound concentrations:100 nM and 1000 nM (sheet 'Samples'); n = 1.
Test [2] deals with CDKL5. To be noted: read-out: apparent Kd; compound concentrations:100 nM and 1000 nM (sheet 'Samples'); n = 1.
Test [3] concerns FLT3. To be noted: read-out: apparent Kd, n = 1.
Test [4] concerns CDK16. The note with it: read-out: apparent Kd, compound concentrations: 100 nM and 1000 nM (sheet 'Samples'), n = 1.
The subject of test [5] is CDK17. The note with it: read-out: apparent Kd, compound concentrations: 100 nM and 1000 nM (sheet 'Samples'), n = 1.
Test [6] concerns GSK3A. The note with it: read-out: apparent Kd, n = 1.
The subject of test [7] is CDC42. To be noted: read-out: apparent Kd, n = 1.
Test [8] concerns LIMK2. To be noted: read-out: apparent Kd; compound concentrations:100 nM and 1000 nM (sheet 'Samples'); n = 1.
For test [9], the system named is CSNK1A1. The note with it: read-out: apparent Kd, compound concentrations: 100 nM and 1000 nM (sheet 'Samples'), n = 1.
The test system of test [10] is CSNK1D. To be noted: read-out: apparent Kd, compound concentrations: 100 nM and 1000 nM (sheet 'Samples'), n = 1.
The subject of test [11] is CSNK1E. To be noted: read-out: apparent Kd, compound concentrations: 100 nM and 1000 nM (sheet 'Samples'), n = 1.
Test [12] has as its system GAK. To be noted: read-out: apparent Kd; compound concentrations: 100 nM and 1000 nM (sheet 'Samples'), CATDS: 0.12375475758879401; n = 1.
The test system of test [13] is RIOK2. To be noted: read-out: apparent Kd, compound concentrations: 100 nM and 1000 nM (sheet 'Samples'), n = 1.
The subject of test [14] is CLK1. To be noted: read-out: apparent Kd, compound concentrations: 100 nM and 1000 nM (sheet 'Samples'), n = 1.
Test [15] has as its system CLK4. The note with it: read-out: apparent Kd, compound concentrations: 100 nM and 1000 nM (sheet 'Samples'), n = 1.
Test [16] concerns DYRK1A. To be noted: read-out: apparent Kd; compound concentrations: 100 nM and 1000 nM (sheet 'Samples'), CATDS: 6.0885213450921502E-2; n = 1.
The test system of test [17] is GSK3B. To be noted: read-out: apparent Kd; compound concentrations: 100 nM and 1000 nM (sheet 'Samples'), CATDS: 0.436012050591219; n = 1.
The subject of test [18] is ICK. To be noted: read-out: apparent Kd; compound concentrations: 100 nM and 1000 nM (sheet 'Samples'), CATDS: 7.1463639855973302E-2; n = 1.
Test [19] concerns PRKCA. To be noted: read-out: apparent Kd; compound concentrations: 100 nM and 1000 nM (sheet 'Samples'), CATDS: 6.1825082982023397E-2; n = 1.
The subject of test [20] is PRKCB. To be noted: read-out: apparent Kd; compound concentrations: 100 nM and 1000 nM (sheet 'Samples'), CATDS: 5.6210904808559101E-2; n = 1.
In test [21] the test system is PRKCD. The note with it: read-out: apparent Kd; compound concentrations: 100 nM and 1000 nM (sheet 'Samples'), CATDS: 6.6135854236704303E-2; n = 1.
Test [22] concerns SLK. To be noted: read-out: apparent Kd; compound concentrations: 100 nM and 1000 nM (sheet 'Samples'), CATDS: 5.3656939950023998E-2; n = 1.
Test [23] relates to CDC7. To be noted: read-out: apparent Kd; compound concentrations: 100 nM and 1000 nM (sheet 'Samples'), CATDS: 8.1877579079801296E-2; n = 1.
Test [24] concerns ILK. The note with it: read-out: apparent Kd; compound concentrations: 100 nM and 1000 nM (sheet 'Samples'), CATDS: 8.2547383277030401E-2; n = 1.
Test [25] relates to NQO1. The note with it: read-out: apparent Kd; compound concentrations: 100 nM and 1000 nM (sheet 'Samples'), CATDS: 9.0275127229000399E-2; n = 1.
For test [26], the system named is TP53RK. The note with it: read-out: apparent Kd; compound concentrations: 100 nM and 1000 nM (sheet 'Samples'), CATDS: 7.7480450425825395E-2; n = 1.
[27] abbreviates: compound concentrations:100 nM and 1000 nM (sheet 'Samples').

SMILES strings stand for the structures. Like-named read-outs stand apart in the source and are kept apart here.

As to `O=C(Nc1n[nH]c2cc(-c3ccoc3)ccc12)C1CC1` [SB-738481], the potency estimated from few doses in test [1] was 1470 nM; in [2] it was 1100 nM; in [3] (setting [27]), 884 nM.

For `CCN1CCC(CC(=O)Nc2n[nH]c3nc(-c4cccs4)c(Br)cc23)CC1.O=C(O)[C@H](O)[C@@H](O)C(=O)O` [SB-739245-AC], the potency estimated from few doses was 802 nM in test [4] (CATDS: 0.32554244195376097); 861 nM in test [5] (CATDS: 0.31469055739513202); 647 nM in test [6] (compound concentrations: 100 nM and 1000 nM (sheet 'Samples'), CATDS: 0.36357302595777402).

On to `CC(=O)Nc1n[nH]c2ncc(-c3ccccc3)cc12` [SB-548492], for which the potency estimated from few doses was 1850 nM in [7] (setting [27]), 1040 nM in [3] (setting [27]), 748 nM in test [6] (setting [27]) and 1150 nM in [8].

`CCc1nn2ncccc2c1-c1ccnc(NC2CC2)n1` [GW683768X]: the potency estimated from few doses is 1390 nM in test [7] (compound concentrations: 100 nM and 1000 nM (sheet 'Samples'), CATDS: 0.112066673449154); 1200 nM in test [9] (CATDS: 0.11767767323313399); 95.2 nM in [10] (CATDS: 0.430543569866988); 230 nM in test [11] (CATDS: 0.24847771886196199); 948 nM in test [3] (compound concentrations: 100 nM and 1000 nM (sheet 'Samples'), CATDS: 0.12792168712312599); 1040 nM in [12]. In addition, in [13] (CATDS: 0.107134967231821), the potency estimated from few doses was 1610 nM.

For the molecule `Cl.Cn1cc(C2=C(c3cccc(NCC(O)CO)c3)C(=O)NC2=O)c2cc(Cl)ccc21` (stereo not drawn) [RO3303724-001], the potency estimated from few doses is 435 nM in test [4] (CATDS: 8.3420011221061796E-2); 789 nM in test [5] (CATDS: 6.9472696820348595E-2); 89.4 nM in test [14] (CATDS: 0.14144162064954499); 140 nM in test [15] (CATDS: 0.121885472090614); 1290 nM in [16]; 1.59 nM in test [6] (compound concentrations: 100 nM and 1000 nM (sheet 'Samples'), CATDS: 0.52335848110550598). Moreover, the potency estimated from few doses in [17] is 2.26 nM; in test [18], 716 nM; in test [19], 1210 nM; in test [20], 1830 nM; in [21] it was 939 nM; in test [22], 2310 nM.

`CCc1c(C)nc2sc3c(N)ncnc3c2c1C` [RO4493944-000]: the potency estimated from few doses was 1870 nM in test [23]; 453 nM in test [14] (CATDS: 0.173131615518303); 724 nM in test [15] (CATDS: 0.128777290310437); 903 nM in test [9] (CATDS: 0.113796385521925); 949 nM in [10] (CATDS: 0.110842785331434); 1220 nM in test [11] (CATDS: 9.8087772288550895E-2). The potency estimated from few doses was 1830 nM in test [24], 1460 nM in test [25], 1200 nM in test [13] (CATDS: 9.8590158992526697E-2) and 2190 nM in [26].
